Potency and affinity values are given separately. The source made the active and inactive calls. How the calls were made is not given here.
Assay: cytotoxicity control, cell-based, set 2 (AID 504683)
Details: THP-1 human monocytes; series mostly up to 100 µM; viability: at the top concentration

| Compound | viability |
| --- | --- |
| COC(=O)C1CC(=O)N(c2ccc(OCc3ccccc3Cl)cc2)C1 (stereo not drawn) | 95.3% (inactive) |
| CC(=NCc1ccc2c(c1)OCO2)C1=C(O)c2ccccc2C1=O | 96.5% (inactive) |
| Cc1nc(SCC(N)=O)[nH]c(=O)c1C | 102% (inactive) |
| O=C(CSc1nc(O)cc(=O)[nH]1)Nc1ccccc1 | 103% (inactive) |
| O=C(CSc1ccccn1)NC1CCCCC1 | 106% (inactive) |
| COC(=O)c1ccc(CNc2c(N3CCCC3)c(=O)c2=O)cc1 | 100% (inactive) |
| CCOC1OC(=O)C(Cl)=C1Nc1ccccc1C (stereo not drawn) | 91.5% (inactive) |
| COc1cc(NC(=O)C/C(C)=N/NC(=O)c2ccccn2)c(OC)cc1Cl | 99.3% (inactive) |
| Cc1nc(SCC(=O)N(C)c2ccccc2)[nH]c(=O)c1C | 90% (inactive) |
| Cc1cc(=O)[nH]c(SCC(=O)Nc2ccccc2)n1 | 90.5% (inactive) |
| O=C(CSc1nc2ccccc2c(=O)[nH]1)NC1CCCCC1 | 106% (inactive) |
| O=c1[nH]c(=S)[nH]c2ccccc12 | 105% (inactive) |
| Cc1nc(SCc2ccccc2Cl)[nH]c(=O)c1C | 97.9% (inactive) |
| Cc1ccc(NC(=O)C2C3/C=C\CCCCC32)cc1C (stereo not drawn) | 93% (inactive) |
| CCOC(=O)COc1ccc(/C=C2\NC(=S)N(CC)C2=O)cc1 | 83.1% (inactive) |
| O=C(CSc1ncccn1)NC1CCCCC1 | 110% (inactive) |
| CCOC(=O)CSc1nc(C)c(C)c(=O)[nH]1 | 101% (inactive) |

| Compound | viability |
| --- | --- |
| Cc1ccc(NC(=O)COC(=O)CCc2c[nH]c3ccccc23)cc1[N+](=O)[O-] | 104% (inactive) |
| Cc1cc(=O)[nH]c(=S)[nH]1 | 114% (inactive) |
| O=C(CSc1nccc(=O)[nH]1)Nc1ccc(Oc2ccccc2)cc1 | 94.9% (inactive) |
| Cc1[nH]c(=S)[nH]c(=O)c1C | 101% (inactive) |
| COC(=O)C(C)Oc1ccc(Cc2ncc(C(F)(F)F)cc2Cl)cc1 (stereo not drawn) | 102% (inactive) |
| COC(=O)C(C)Oc1ccc(-c2nccc(-c3ccccn3)n2)cc1 (stereo not drawn) | 83.3% (inactive) |
| O=C(CSc1nc2ccccc2c(=O)[nH]1)NCc1ccc(Cl)cc1 | 89.6% (inactive) |
| O=C(/C=C\c1cccs1)N1CCN(Cc2ccc3c(c2)OCO3)CC1 | 87.9% (inactive) |
| CC1CCN(C(=O)C2CCN(c3nnc(-n4cccc4)s3)CC2)CC1 | 90.2% (inactive) |
| COC(=O)CCc1nc2c(C#N)c(-c3ccc(Cl)cc3)ccn2n1 | 97.2% (inactive) |
| Cc1nc(SCC(=O)NC2CCCCC2)[nH]c(=O)c1C | 113% (inactive) |
| O=C(CSc1nccc(=O)[nH]1)Nc1ccc(N2CCOCC2)cc1 | 103% (inactive) |
| CCSc1nc2ccccc2c(=O)[nH]1 | 90.2% (inactive) |
| CCSc1nc(C)c(C)c(=O)[nH]1 | 100% (inactive) |
| CCc1ccc(/C=C2/C(=O)N(C)C(=S)N2CC(=O)OC)s1 | 82.8% (inactive) |
| Cc1c[nH]c(=S)[nH]c1=O | 113% (inactive) |

Reference: PubChem BioAssay AID504683 (Southern Research Specialized Biocontainment Screening …, 2011)
